# Data reported in PubChem BioAssay (NCATS).
# Results filed as inconclusive are left out. A number with no mark means an inactive call. The source made the active and inactive calls. Calls come from the whole dose curve; as a rule, active = well fitted inhibition curve with a large enough effect; inconclusive = small, poorly fitted or top-dose-only effect; inactive = flat fitted curve, though single readings scatter.
# Test system: Zika virus NS2B-NS3 protease
# Experiment: Primary screen GU AMC qHTS for Zika virus inhibitors (AID 1347154); note: nearly all actives have a fitted effect of over 70% in size;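 for activity change, negative = inhibition: 0% = no-inhibitor control and -100% = no-enzyme control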
# Conditions: Zika NS2B-NS3 unlinked protease, AMC fluorogenic substrate; series mostly up to 54.1 µM; activity change, negative = inhibition: at the top concentration
# Source text: Avindra Nath, Ph.D., National Institute of Neurological Disorders and Stroke (NINDS), Bethesda, MD
# Radhakrishnan Padmanabhan, Ph.D., Georgetown University (GU), Washington D.C.
# Zika Virus causes congenital defects, including microcephaly and is associated with Guillain-Barre syndrome, eningoencephalitis and myelitis in infected adult. […] Using a target-based approach, we hope to establish a screening paradigm to uncover novel, cell-active NS2B-NS3 protease (Zika Virus) specific inhibitors from NCATS' collection of small molecules using qHTS.
# Early Translation Branch (ETB)
# National Center for Advancing Translational Sciences (NCATS), Rockville, MD
# National Institute of Health (NIH), Bethesda, Maryland
# Padmanabhan lab provided the NS2B hydrophilic domain and NS3 protease domain in a noncovalent complex used for the unlinked assay. Control compound aprotinin is obtained from Thermo Scientific (#78432; Waltham, Massachusetts). NS2B-NS3 AMC substrate (Bz-Nle-Lys-Arg-Arg-AMC; Nle-KRR-AMC) purchased from Bachem (#I-1995; Torrance, CA). Ac-VKTGKR-AMC purchased from Genscript or Bachem, Ac-FAAGKR-AMC purchased from Genscript, Ac-GLVKRR-AMC purchased from Genscript, Ac-LKKR-AMC purchased from Genscript.
# GU AMC unlinked NS2B-NS3 protease qHTS protocol
# Briefly, 3 microL of Zika virus unlinked NS2B-NS3 protease (25 nM for linked final concentration), in assay buffer (10 mM Tris-HCl pH 8.0 with 0.01% Tween 20) was dispensed into a 1,536-well solid-bottom black plate (Greiner Bio One, Monroe, NC). […] Plates were then read immediately on a ViewLux High-throughput CCD imager (PerkinElmer, Waltham, MA) equipped with standard UV fluorescence optics (340(30) nm excitation, 450(20) nm emission) then incubated (room temperature, protected from light) for 15 minutes (~20% conversion). The change in fluorescence intensity over the 15-minute reaction period was normalized against no-inhibitor and no-enzyme controls and the resulting percent inhibition data were fitted to a 4-parameter Hill equation. Aprotinin was used as the intraplate control.
# Potency is the fitted concentration of half-maximal effect.
SMILES,"activity change, negative = inhibition",Potency
c1ccc2sc(SN3CCOCC3)nc2c1,-8.6%,
Oc1cc2c(cc1O)CN(C(=S)NCCc1ccc(Cl)cc1)CCC2,-21.2%,
CCCC(=O)OC[C@@H](OC(=O)CCC)[C@@H](OC(=O)CCC)[C@H](Cn1c2nc(=O)[nH]c(=O)c-2nc2cc(C)c(C)cc21)OC(=O)CCC,-12.6%,
CC1(C)S[C@@H]2[C@H](NC(=O)[C@H](N)c3ccccc3)C(=O)N2[C@H]1C(=O)O,-6.97%,
CCCCCCCCc1ccc(-c2ccc(C(=O)O)cc2)cc1,9.19%,
OC[C@H]1O[C@@H](n2cnc3c(NC4CCCC4)ncnc32)[C@H](O)[C@@H]1O,-6.84%,
CN(C)c1ccc(C(=C2C=CC(=[N+](C)C)C=C2)c2ccccc2)cc1,-12.5%,
CNC(=O)[C@H]1O[C@@H](n2cnc3c(NCc4ccc(N)cc4)ncnc32)[C@H](O)[C@@H]1O,4.81%,
CC1(C)C[C@@H]1C(=O)N/C(=C\CCCCSC[C@H](N)C(=O)O)C(=O)O,9.2%,
NC[C@@H]1O[C@H](C23CC4CC(CC(C4)C2)C3)Cc2c1ccc(O)c2O,,inactive
Nc1c(CC(=O)O)cccc1C(=O)c1ccc(Br)cc1,-5.02%,
CC(C)NC[C@H](O)COc1cccc2[nH]ccc12,,inactive
CC(C)NCC(O)COc1cccc2ccccc12 (stereo not given),15.8%,
Cc1c(Nc2ncccc2C(=O)O)cccc1C(F)(F)F,-2.54%,
COc1cc2c(CCNC(C)=O)c[nH]c2cc1Cl,,inactive
O=C(/C=C/c1ccccc1)NCCO,-9.4%,
C=CCc1cccc(/C=N/NC(=O)CN2CCN(Cc3ccccc3)CC2)c1O,28.5%,
OC[C@H]1O[C@@H](n2cnc3c(NC4CCCCC4)ncnc32)[C@H](O)[C@@H]1O,-2.01%,
Cc1ccc2c(n1)Oc1ccc(C(C)C(=O)OCC(=O)N(C)C)cc1C2 (stereo not given),,inactive
NCCO,1.7% [at 104 µM],

SMILES,"activity change, negative = inhibition",Potency
C#C[C@]1(O)CC[C@H]2[C@@H]3CCc4cc(O)ccc4[C@H]3CC[C@@]21C,-8.29%,
CCCCCCCC/C=C\CCCCCCCC(=O)NCCO,,inactive
Cc1nc2sccn2c(=O)c1CCN1CCC(=C(c2ccccc2)c2ccc(F)cc2)CC1,-15.8%,
N=C1N=C(N)c2cc3ccccc3cc21,,23.3 µM (active)
COc1cc(CNC(=O)CCCC/C=C/C(C)C)ccc1O,5.75% [at 104 µM],
CCCN(CC1CC1)c1nc(C)nc(Nc2c(Cl)cc(Cl)cc2Cl)c1Cl,-0.6%,
O=C(OCc1ccccc1)c1ccccc1,-1.37%,
NC(=O)C(c1ccccc1)(c1ccccc1)[C@@H]1CCN(CCc2ccc3c(c2)CCO3)C1,-8.28%,
CN1[C@@H](CC(=O)c2ccccc2)CCC[C@H]1C[C@H](O)c1ccccc1,-5.94%,
COC(=O)Nc1nc2ccc(C(=O)C3CC3)cc2[nH]1,-17.3%,
CSc1ccccc1N1CCN(CCCCCC(=O)NC2CCCc3ccccc32)CC1 (stereo not given),-1.96%,
CN1CC(=O)N/C1=N/C(=O)Nc1cccc(Cl)c1,-6.75%,
O=C(CS)Nc1ccccc1,-5.63%,
O=C(Nc1ccc(C(=O)O)c(O)c1)c1ccccc1,-8.04%,
O=S(=O)(c1cccc2c(I)cccc12)N1CCCNCC1,14.3%,
COC(=O)c1nc(Cl)c(Cl)nc1N,,10 µM (active)
CC(C(=O)O)c1ccc(C(=O)c2cccs2)cc1 (stereo not given),-6.05%,
O=C(O)CNC(=O)C(CS)Cc1ccccc1 (stereo not given),10.2% [at 104 µM],
CN1CCc2ccccc2Cc2[nH]c3ccccc3c2CC1,24.7%,
CC12C(=O)OC(=O)C1(C)C1CCC2O1 (stereo not given),38.3% [at 104 µM],
